GRP78 ERSR act: qHTS for Inducers of the Endoplasmic Reticulum Stress Response (ERSR) in Human Glioma: qHTS; Potency, µM, for inactives: at the highest dose activation, actives largely listed as activators; U87-MG GRP78 promoter luciferase reporter, 16 h; 420,000 compounds, 0.02% hits; also: series mostly up to about 76 µM; % of control where 0% means no effect; nearly all actives have a fitted effect of over 35% in size
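Stably transfected U87-MG glioma cells carrying a GRP78-based luciferase sensor; 16 h compound incubation. Luminescence end-point read 10 min after Bright-Glo addition at room temperature.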
Abeta yeast res: qHTS for compounds that reverse cellular toxicity of Amyloid beta (A-beta) peptide in yeast: Primary Screen. Potency, µM (top dose mostly 46.1 µM), usual class: activators. yeast expressing A-beta42, growth rescue, OD600, 48 h; response scale: 0% DMSO, 100% iron-clioquinol control. 410,000 compounds, 0.063% hits. AID 1347071, 2019; also: nearly all actives have a fitted effect of over 55% in size
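Growth rescue measured by 600 nm absorbance after 48 h yeast culture at 30 C with compound. Values normalized between DMSO and an equimolar ferric chloride plus clioquinol control.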
aSyn yeast inh: qHTS of alpha-syn Inhibitors; Yeast expressing alpha-synuclein, growth rescue, BacTiter-Glo, 24 h; Potency, µM (top dose mostly 46.1 µM), for inactives: at the highest dose growth rescue (activation), actives largely listed as activators; 370,000 compounds, 0.14% hits; AID 652106, 2013; also: % of control where 0% means no effect; nearly all actives have a fitted effect of over 65% in size
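Readout is rescue of growth in alpha-synuclein-expressing yeast, so inhibitors of toxicity appear as activators. Growth after 24 hr at 30 deg C in galactose medium is quantified by luminescence.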
TDP-43 yeast inh: qHTS of TDP-43 Inhibitors; TDP-43 expressing yeast growth rescue, BacTiter-Glo, 24 h; Potency, µM (doses to about 46.1 µM), without a hit: top-dose growth rescue (activation), most hits filed as activators; 410,000 compounds, 1.8% hits; AID 652104, 2013; also: % of control where 0% means no effect; nearly all actives have a fitted effect of over 50% in size
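Growth rescue of TDP-43-toxic yeast measured as ATP luminescence (BacTiter-Glo). Cells grown to mid-log in raffinose, induced in galactose at OD600=0.02, exposed to compound 24 hr at 30 deg C.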
Mito fusion yeast: qHTS Assay for Small Molecule Inhibitors of Mitochondrial Division or Activators of Mitochondrial Fusion; 320,000 compounds, 0.23% hits; S. cerevisiae fusion-defective mutant growth rescue, CellTiterGlo 48 h; Potency, µM (titrated, usually from 46.1 µM), inactives show at the top dose growth rescue (activation), hits mostly activators; AID 485298, 2010; also: % of control where 0% means no effect; nearly all actives have a fitted effect of over 45% in size
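Read-out: ATP-based luminescence (CellTiterGlo, 10 min ambient) reporting growth of fusion-defective ts yeast after 48 hours at 37C on glycerol/ethanol YPEG medium in the presence of compound.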
A-T KAP1 phos: qHTS Assay for Identifying a Potential Treatment of Ataxia-Telangiectasia | 320,000 compounds, 0.19% hits | F2112 A-T fibroblasts, KAP-1 phosphorylation AlphaLISA; neocarzinostatin DNA damage 30 min before lysis | Potency, µM (doses to about 57.5 µM), inactives show top-dose activation, most hits filed as activators; also: % of control where 0% means no effect; nearly all actives have a fitted effect of over 45% in size
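hTERT-immortalized A-T patient fibroblasts (F2112), 500 cells/well in OPTI-MEM, 1% FBS, got compounds for 60 min, then NCS for 30 min at 37C. Lysates were then assayed for phospho-KAP-1 by AlphaLISA (anti-pKAP1 donor, anti-KAP1 acceptor beads), 6 hr at 25C.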
An asterisk follows results filed as active; i = inactive; u = inconclusive; x = no result given; [ ] = another dose, or the depositor's remark. A selection: hits, their analogues and other compounds. The true share with any hit is near 2.1%. Calls follow the shape of the dose curve; as a rule, active = well fitted curve in the direction sought with a large enough effect; inconclusive = small, poorly fitted or top-dose-only effect, or another doubt; inactive = no such curve, though single readings can be large; an effect the other way counts as inactive or inconclusive. Potency is read from the fitted curve at half-maximal effect.

SMILES	GRP78 ERSR act	Abeta yeast res	aSyn yeast inh	TDP-43 yeast inh	Mito fusion yeast	A-T KAP1 phos
Cc1c(C(=O)N2CC3CCC2C3)sc2ncnc(NCCc3c[nH]c4ccccc34)c12 (configuration not stated)	-1.7%	x	x	x	x	x
CCCCN(CC)C(=O)CSc1c2c(nc3ccc(Cl)cc13)CCCC2	-7.4%	i	x	22.4µM*	x	x
COc1ccc(OC)c(CNC(=O)C2CCN(c3nc4ccccc4nc3C(F)(F)F)CC2)c1	-0.2%	i	x	-3.8%	x	x
O=C(CSCc1ccccc1)Nc1cc([N+](=O)[O-])ccc1F	-1.0%	i	4.1%	11.2µM*	-6.6%	3.1%
Cc1ncc2c(c1CNS(=O)(=O)N(C)C)CCN(C(=O)c1c(F)cccc1F)C2	-5.8%	x	x	x	x	x
Cc1oc2c(c1C(=O)Nc1ccc(Cl)cc1F)C1=NCCN1C=N2	-1.7%	i	x	-13.2%	x	x
O=C(NCC1CCCO1)C(c1cccs1)N(Cc1ccccc1)C(=O)c1ccc(-c2ccccc2)[nH]1 (configuration not stated)	-5.6%	i	4.0%	15.8µM*	1.0%	-10.3%
Cc1oc2c(c1C(=O)N1CCC(C)CC1)C(=O)c1ccccc1C2=O	-10.4%	i	7.8%	12.6µM*	-4.7%	3.1%
COc1ccc(NS(=O)(=O)c2cc(C)ccc2OC)cc1OC	-2.2%	i	-13.9%	-16.7%	-1.7%	3.1%
CCn1cc(C(=O)OCC(=O)OC2CC(C)CCC2C(C)C)c(=O)c2ccc(C)nc21 (configuration not stated)	-13.3%	i	0.3%	22.4µM*	17.2%	0.8%
CC(Cc1cccs1)NC(=O)Nc1ccccc1 (configuration not stated)	7.2%	i	-10.5%	-8.6%	1.6%	11.2%
N#Cc1c(-c2ccc(Br)cc2)nc2n(c1=O)CCCS2	0.7%	i	0.3%	u	15.6%	x
O=S(=O)(NC(=NC1CCCCC1)c1ccccc1F)c1ccccc1	-3.5%	i	0.8%	3.0%	0.631µM*	5.3%
N/C(Cc1ccc(Cl)cc1Cl)=N\OC(=O)Cc1ccc(Cl)cc1	-0.9%	i	-61.0%	1.26µM*	-19.1%	11.8%
CC(=O)N[C@@H](CCC(=O)O)C(=O)O	-2.6%	x	x	x	x	x
CCCCc1ccccc1NC(=S)NC1CCCC1	-5.9%	7.08µM*	-5.2%	-9.8%	-11.3%	8.1%
CN(Cc1cccs1)c1ncnc2sccc12	-1.5%	i	10.8%	12.6µM*	-9.7%	19.3%
COc1ccc(Nc2nnc(SCC3CCCO3)s2)cc1 (configuration not stated)	2.9%	i	-9.6%	28.2µM*	1.2%	3.7%
O=C(NCCS(=O)(=O)c1ccc(Br)cc1)c1ccc(Cl)cc1Cl	-4.4%	i	4.5%	-9.9%	-4.5%	8.7%
COc1ccccc1-c1cccc([C@@H]2C[C@H]3[C@H](CON3C)CN2C(=O)CCc2ccccc2)c1	-2.4%	i	14.9%	28.2µM*	x	x
CCCCc1cc(=O)oc2c(CN3CCCC3)c(O)c(Cl)cc12	-4.2%	i	1.2%	u	2.5%	22.4µM*
CCC1CN(Cc2ccc(COC)o2)Cc2cc(OC)ccc2O1 (configuration not stated)	-2.0%	x	x	x	x	x
CNc1nc(Oc2ccc3sc(C)nc3c2)c2sccc2n1	-0.4%	i	8.3%	20µM*	x	x
CCO[C@H]1[C@H](NC(=O)c2cccnc2)c2ccccc2C12CCN(C(=O)c1cc(C)n(C)n1)CC2	-4.5%	x	x	x	x	x
COc1ccc(CN(C(=O)c2ccc(-c3ccccc3)[nH]2)C(C(=O)NCC2CCCO2)c2ccc(C)o2)cc1 (configuration not stated)	-3.2%	i	27.5%	11.2µM*	-16.0%	12.6%
SMILES	GRP78 ERSR act	Abeta yeast res	aSyn yeast inh	TDP-43 yeast inh	Mito fusion yeast	A-T KAP1 phos
COc1cc(C(O)c2nc(-c3ccc(F)cc3OC)cs2)ccc1F (configuration not stated)	-0.5%	i	u	25.1µM*	x	x
CCN(CC)CCNC(=O)c1ccc(NC(=O)c2cccc(S(=O)(=O)N(C)C3CCCCC3)c2)cc1	-4.8%	i	-3.9%	10.5%	x	x
COCCOC(=O)c1c(C)oc2c1cc(NS(=O)(=O)c1ccc(Cl)c(C)c1)c1ccccc12	-3.2%	i	x	3.3%	x	x
O=C(Nc1cc(Cl)ccc1-n1cncn1)c1cc(F)c(F)c(F)c1F	-4.7%	i	0.6%	22.4µM*	u	1.0%
Cc1ccc(NC(=O)CSc2ccc(C(N)=O)cc2[N+](=O)[O-])cc1C	-0.6%	i	8.1%	18.7%	0.7%	-1.8%
Cc1c(C(=O)NCc2ccc3c(c2)OCO3)sc(=O)n1Cc1cccc(F)c1	-0.7%	i	1.4%	u	x	x
COc1ccc(N2CCN(C(=O)CCc3c(C)nc4c(-c5ccccc5)c(C)nn4c3C)CC2)cc1	-4.4%	i	x	22.4µM*	x	x
CCOc1ccc(Nc2nc3ccccc3n3c(CC)nnc23)cc1	-5.2%	i	x	25.1µM*	x	x
CCC1CN(CCNC(=O)c2ccc(N3CCOCC3)cc2)Cc2cc(OC)ccc2O1 (configuration not stated)	0.8%	x	x	x	x	x
CC(Oc1cccnc1[N+](=O)[O-])C(=O)Nc1ccc(F)cc1 (configuration not stated)	-6.0%	i	0.4%	u	-0.6%	-0.1%
CCOc1cc(/C=N/NC(=O)c2nn(C)cc2Br)ccc1OCc1ccccc1Cl	-4.8%	i	u	-2.1%	3.98µM*	0.9%
CCOC(=O)Cn1c(=O)n(Cc2ccco2)c(=O)c2ccc(C(=O)NC3CCCC3)cc21	-1.9%	i	0.562µM*	12.2%	0.0%	7.0%
O=C(O)CSc1nc(-c2ccc(Cl)cc2)nc2c1oc1ccccc12	1.3%	i	-32.5%	-89.5%	8.91µM*	-0.2%
O=c1c2c3c(sc2n(Cc2ccc(F)cc2Cl)c(=O)n1-c1ccc(Cl)cc1)CCC3	-4.5%	i	x	-1.5%	x	x
COc1ccc(C(=O)/C=C/Nc2cc(C)on2)c(OC)c1	10.8%	i	12.6µM*	u	-4.2%	-7.0%
Cc1cccc(CNC(=O)c2cnn(-c3nccc(-c4ccccc4F)n3)c2C)n1	-2.0%	x	x	x	x	x
Cc1ccsc1C(=O)Nc1cc(Cl)ccc1-n1cncn1	0.6%	i	12.7%	17.8µM*	x	x
CC(=O)Nc1ccc2c(c1Br)Cc1ccccc1-2	1.3%	i	-9.4%	17.8µM*	x	x
